This is an account of results in PubChem BioAssay (Tox21).

A short description of assay [1]: qHTS assay to identify small molecule agonists of the constitutive androstane receptor (CAR) signaling pathway - cell viability counter screen (AID 1224836). Note: nearly all actives have a fitted effect of over 45% in size. The method in brief: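 Viability read-out: CellTiter-Fluor fluorescence after 23 h compound exposure at 37 C/5% CO2 in double-stable HepG2-CYP2B6-hCAR cells, with PK11195 present at 0.75 uM final; compounds tested in 15-point titration.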

A short description of assay [2]: qHTS assay to identify small molecule antagonists of the constitutive androstane receptor (CAR) signaling pathway - cell viability counter screen (AID 1224837). Note: nearly all actives have a fitted effect of over 45% in size. The method, boiled down: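 Multiplexed cytotoxicity read-out for the CAR antagonist screen: double-stable HepG2-CYP2B6-hCAR cells co-treated with 50 nM CITCO (final) and compound over 15 concentrations, incubated 23 hr, then assessed by CellTiter-Fluor fluorescence.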

The target in assay [3] is Nuclear receptor subfamily 1 group I member 3 (Homo sapiens) (UniProt Q14994). Kind of assay: qHTS assay to identify small molecule antagonists of the constitutive androstane receptor (CAR) signaling pathway (AID 1224838). Note: nearly all actives have a fitted effect of over 40% in size. The method, boiled down: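 Compounds were titrated across 15 concentrations onto HepG2 cells double-stably expressing hCAR and a CYP2B6-2.2kb reporter, together with 50 nM CITCO (final). After 24 h at 37 C, luciferase activity was measured by luminescence.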
Nuclear receptor subfamily 1 group I member 3 (Homo sapiens), sequence (Q14994 whole entry, looked up): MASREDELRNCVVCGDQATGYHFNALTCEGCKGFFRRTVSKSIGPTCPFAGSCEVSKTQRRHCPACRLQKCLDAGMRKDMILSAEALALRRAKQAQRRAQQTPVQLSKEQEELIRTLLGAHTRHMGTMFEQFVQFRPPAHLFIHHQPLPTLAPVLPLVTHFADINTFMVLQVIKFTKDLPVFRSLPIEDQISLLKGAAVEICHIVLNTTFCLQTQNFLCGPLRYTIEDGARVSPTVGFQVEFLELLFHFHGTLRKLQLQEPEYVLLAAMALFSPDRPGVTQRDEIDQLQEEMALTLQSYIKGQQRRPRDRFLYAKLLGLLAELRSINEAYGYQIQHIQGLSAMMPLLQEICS

For assay [4] the target is unchanged. Briefly: qHTS assay to identify small molecule agonists of the constitutive androstane receptor (CAR) signaling pathway (AID 1224839). Note: nearly all actives have a fitted effect of over 15% in size. Note: potency is the fitted concentration of half-maximal effect. The method, boiled down:
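Luminescence read-out (ONE-Glo, 30 min, room temperature) from double-stable HepG2-CYP2B6-hCAR cells exposed 24 h to 15-point compound series in presence of 0.75 uM PK11195 final.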

Assay [5] in a line: qHTS assay to identify small molecule antagonists of the estrogen related receptor signaling pathway with the pleiotropic PPARgamma coactivator (PGC) from Tox21 10K library - cell viability counter screen (AID 1224840; active = well fitted cell-killing curve with a large enough effect in the repeat runs, not every such curve was filed as active; note: nearly all actives have a fitted effect of over 40% in size). The method, boiled down: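 Step one, plate 2,000 PGC/ERR cells per well; step two, incubate 6 h at 37 C/5% CO2; step three, pin-transfer compounds; step four, incubate 17.5 h; step five, add CellTiter-Fluor and read fluorescence after 30 min.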

Assay [6] in a line: qHTS assay to identify small molecule antagonists of the estrogen related receptor signaling pathway with the pleiotropic PPARgamma coactivator (PGC) from Tox21 10K library (AID 1224841; call rule not given here; note: actives are mostly falling curves and most rising ones were filed inactive; nearly all actives have a fitted effect of over 50% in size). The method, boiled down: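 Antagonism in this quantitative HTS is taken from loss of luciferase signal in PGC/ERR cells. Cells (2,000/well) are treated with compounds in DMSO after a 6 h settling period and read by One-Glo luminescence after 18 h.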

The nature of assay [7]: qHTS assay to identify small molecule agonists of the estrogen related receptor signaling pathway with the pleiotropic PPARgamma coactivator (PGC) from Tox21 10K library (AID 1224842). Note: nearly all actives have a fitted effect of over 15% in size. The method in brief: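 PGC/ERR reporter cell line, 2,000 cells per well, incubated 6 h at 37 C before 23 nL compound in DMSO was added. After 18 h at 37 C, One-Glo luminescence read following 30 min at room temperature.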

Assay [8] is described as follows: qHTS assay to identify small molecule agonists of the hypoxia (HIF-1) signaling pathway - cell viability counter screen (AID 1224844; calls by dose curve; note: nearly all actives have a fitted effect of over 50% in size; note: potency is the fitted concentration of half-maximal effect). The method, boiled down:
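Tox21 10K compounds were added to HRE-bla ME-180 cells (0.5% dialyzed FBS) and incubated 17 hrs at 37C; ATP-based CellTiter-Glo luminescence then reported cell viability in the same wells.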

Assay [9] can be described thus: qHTS assay to identify small molecule agonists of H2AX (AID 1224845; active = well fitted activation curve with a large enough effect in the signal ratio in the repeat runs, not every such curve was filed as active; the % refers to the signal ratio; note: potency is the fitted concentration of half-maximal effect). The method in brief: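 Wild-type CHO-K1 cells, plated overnight, exposed 3hr at 37C to 15 concentrations (0.76% DMSO final). Lysed, then HTRF anti-pH2AX (S139) cryptate and anti-H2AX-d2 antibodies, 24 hr room temperature; 665/620 nm emission read.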
A short description of assay [10]: qHTS assay to identify small molecule agonists of the hypoxia (HIF-1) signaling pathway (AID 1224846; active = well fitted activation curve with a large enough effect in the signal ratio in the repeat runs, not every such curve was filed as active; the % refers to the signal ratio). The method in brief: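 Steps: seed ME-180 HRE-bla cells (2,000/well, 0.5% dialyzed FBS); incubate 5 hrs at 37C; pin-transfer compounds or DMSO; incubate 17 hrs; add LiveBLAzer B/G substrate CCF4-AM; measure reporter activation by FRET.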
Assay [11] is described as follows: qHTS assay to identify small molecule agonists of H2AX - cell viability counter screen (AID 1224847; calls by dose curve; note: nearly all actives have a fitted effect of over 30% in size; note: potency is the fitted concentration of half-maximal effect). The method in brief: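 CHO-K1 wt, 1000 cells/well, o/n 37C; cpds 15 conc, 3 h 37C, 0.76% DMSO; CellTiter-Glo, 30 min RT, luminescence.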
Assay [12] can be described thus: qHTS assay to identify small molecule antagonists of the estrogen related receptor (ERR) signaling pathway from Tox21 library (AID 1224848). Note: nearly all actives have a fitted effect of over 50% in size. Note: potency is the fitted concentration of half-maximal effect. The method in brief: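 ERR reporter cell line (from NTP) seeded 2,000 cells/well, rested 6 h at 37 C/5% CO2, then pin-dosed with compounds in DMSO. After 18 h at 37 C, ONE-Glo added; luminescence read after 30 min at room temperature.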

The nature of assay [13]: qHTS assay to identify small molecule agonists of the estrogen related receptor (ERR) signaling pathway from Tox21 library (AID 1224849; calls by dose curve; note: nearly all actives have a fitted effect of over 15% in size). To be noted: ERR reporter cell line, ONE-Glo luciferase, 18 h; at 92.4 µM (top of the series) unless noted. The method in brief:
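Agonist signal is luciferase luminescence from an ERR reporter cell line treated 18 h at 37 C with DMSO-dissolved compounds, read 30 min after ONE-Glo addition at room temperature.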

Assay [14] is described as follows: qHTS RealTime-Glo MT Cell Viability Assay in HepG2 cells - 24 hour (AID 1224867). Note: nearly all actives have a fitted effect of over 50% in size. Note: potency is the fitted concentration of half-maximal effect. The method in brief: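 Real-time, nonlytic viability: 600 HepG2 cells/well mixed with NanoLuc enzyme plus prosubstrate; 5 h settle, compound (DMSO) added by pintool; luminescence monitored over 40 h at 37 C.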
Assay [15] can be described thus: qHTS RealTime-Glo MT Cell Viability Assay in HEK293 cells - 32 hour (AID 1224868). Note: nearly all actives have a fitted effect of over 50% in size. Note: potency is the fitted concentration of half-maximal effect. The method in brief: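 Cells + reagent dispensed (600 cells/well, HEK293) → 5 h at 37 C/5% CO2 → 23 nL compound in DMSO pinned → 40 h at 37 C → luminescence read at 0, 8, 16, 24, 32, 40 h.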
A short description of assay [16]: A CellTox Green Cytotoxicity Assay to monitor cytotoxicity in HEK293 cells - 0 hour (AID 1224869). Note: nearly all actives have a fitted effect of over 50% in size. The method, boiled down: (§1)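 Cytotoxicity was tracked continuously in HEK293 cells by a DNA-binding dye excluded from viable cells. Compounds were transferred in DMSO 5 h after seeding; fluorescence was recorded at intervals up to 40 h.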
Assay [17] in a line: qHTS RealTime-Glo MT Cell Viability Assay in HepG2 cells - 40 hour (AID 1224870). Note: nearly all actives have a fitted effect of over 50% in size. Note: potency is the fitted concentration of half-maximal effect. The method in brief: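 HepG2 cells (600/well) mixed with RealTime-Glo MT reagent, settled 5 h at 37 C/5% CO2 before compound addition. Nonlytic NanoLuc luminescence from viable-cell prosubstrate reduction read repeatedly during 40 h treatment at 37 C.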
Assay [18] is described as follows: A CellTox Green Cytotoxicity Assay to monitor cytotoxicity in HEK293 cells - 40 hour (AID 1224871). Note: nearly all actives have a fitted effect of over 45% in size. Note: potency is the fitted concentration of half-maximal effect. The method in brief: as §1
The target in assay [19] is Thyrotropin receptor (Homo sapiens) (UniProt P16473). Kind of assay: qHTS assay to identify small molecule agonists of the thyroid stimulating hormone receptor (TSHR) signaling pathway (AID 1224843; calls by dose curve; note: nearly all actives have a fitted effect of over 45% in size; note: potency is the fitted concentration of half-maximal effect). The method, boiled down: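 TSHR-HEK293 cells in agonist mode, 30 min room-temperature step, then cAMP measured by competitive HTRF (cAMP-d2 with anti-cAMP cryptate) after 1 h at room temperature. Tested at 15 concentrations in triplicate.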
Thyrotropin receptor (Homo sapiens), sequence (P16473 whole entry, looked up): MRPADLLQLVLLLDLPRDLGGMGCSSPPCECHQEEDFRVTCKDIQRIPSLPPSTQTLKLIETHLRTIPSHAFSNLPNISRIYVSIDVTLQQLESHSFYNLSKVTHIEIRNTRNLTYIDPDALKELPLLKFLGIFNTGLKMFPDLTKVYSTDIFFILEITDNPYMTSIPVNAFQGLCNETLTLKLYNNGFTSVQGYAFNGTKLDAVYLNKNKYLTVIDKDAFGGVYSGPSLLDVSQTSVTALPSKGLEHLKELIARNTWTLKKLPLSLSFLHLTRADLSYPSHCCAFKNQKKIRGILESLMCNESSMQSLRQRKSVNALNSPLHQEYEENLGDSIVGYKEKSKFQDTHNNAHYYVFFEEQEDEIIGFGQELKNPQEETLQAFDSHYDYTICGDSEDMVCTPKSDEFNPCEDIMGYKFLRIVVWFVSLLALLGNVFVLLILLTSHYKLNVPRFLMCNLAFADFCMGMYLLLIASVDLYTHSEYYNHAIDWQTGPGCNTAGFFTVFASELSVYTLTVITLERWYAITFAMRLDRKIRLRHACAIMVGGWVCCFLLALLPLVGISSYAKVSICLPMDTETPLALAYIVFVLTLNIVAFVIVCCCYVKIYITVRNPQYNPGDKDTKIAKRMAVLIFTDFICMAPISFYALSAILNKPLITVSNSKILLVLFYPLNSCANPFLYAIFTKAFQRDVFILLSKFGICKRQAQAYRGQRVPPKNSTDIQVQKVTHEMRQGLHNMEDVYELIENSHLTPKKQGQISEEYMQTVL

Assay [20] concerns the target Luciferin 4-monooxygenase (Photinus pyralis) (UniProt P08659). Kind of assay: qHTS assay to identify small molecule inhibitors of firefly luciferase (AID 1224835). Note: nearly all actives have a fitted effect of over 25% in size. The method, boiled down:
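Biochemical qHTS: compounds run as interplate titrations against purified firefly enzyme, with D-luciferin and ATP each at its KM concentration. Light output recorded by CCD imaging.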

Values without a mark were called inactive. Results filed as inconclusive are left out. Active and inactive are the calls of the source. Unless noted, calls come from the whole dose curve; as a rule, active = well fitted curve in the direction sought with a large enough effect in the repeat runs; inconclusive = weak or mixed curves; inactive = no such curve, though single readings can be large; an effect the other way counts as inactive or inconclusive.
% is set by controls: 0 for no effect and ±100 for the full control effect.

Luciferin 4-monooxygenase (Photinus pyralis), sequence (P08659 whole entry, looked up): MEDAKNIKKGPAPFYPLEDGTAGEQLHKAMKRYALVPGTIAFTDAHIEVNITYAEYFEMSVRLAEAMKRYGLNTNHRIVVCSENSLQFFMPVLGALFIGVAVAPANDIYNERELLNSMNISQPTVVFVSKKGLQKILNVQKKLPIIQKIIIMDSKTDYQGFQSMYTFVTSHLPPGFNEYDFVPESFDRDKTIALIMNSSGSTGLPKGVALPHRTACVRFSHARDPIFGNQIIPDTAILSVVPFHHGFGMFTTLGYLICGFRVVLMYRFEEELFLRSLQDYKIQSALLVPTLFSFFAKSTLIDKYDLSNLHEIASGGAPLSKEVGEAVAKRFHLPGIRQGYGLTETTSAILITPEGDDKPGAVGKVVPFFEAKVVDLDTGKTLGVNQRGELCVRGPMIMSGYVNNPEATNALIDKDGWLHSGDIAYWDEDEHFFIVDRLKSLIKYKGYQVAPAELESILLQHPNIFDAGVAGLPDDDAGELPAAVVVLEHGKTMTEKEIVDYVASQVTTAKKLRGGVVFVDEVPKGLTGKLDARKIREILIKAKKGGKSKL

In the case of `CCCCCCCCCCCCCOP(=O)(O)O`, the Potency entry in [1], in [2], in assay [3], in [4], in assay [5] and in assay [6] was “inactive” throughout. In addition, the Potency result in assay [7], in assay [8], in [9], in assay [11], in assay [12] and in assay [14] was “inactive” each time. Moreover, the Potency result in [15], in assay [16], in [17] and in assay [18] was “inactive” in each case. The result in assay [10] was inactive. Moreover, in [13], the activity change, positive = activation was -2%.

For the molecule `O=Nc1ccc(NO)cc1`, the Potency entry in assay [1], in assay [2], in assay [3], in [4], in assay [5] and in [6] was “inactive” throughout. Besides, the Potency entry in assay [7], in [8], in assay [11], in assay [12], in assay [14] and in [16] was “inactive” in each case. For the same molecule, the Potency entry in assay [17] is “inactive”.

As to `CCCCCCCCCC(=O)N(C)C`, the Potency entry in assay [1], in assay [2], in assay [3], in [5], in assay [6] and in assay [7] was “inactive” each time. For the same molecule, the Potency entry in [19], in assay [8], in [9], in [12], in assay [14] and in [15] was “inactive” throughout. Also, the Potency entry in [16] and in assay [17] was “inactive” throughout. In [4], the Potency is 55.3 µM (active). Besides, the molecule was called inactive in assay [10]. Moreover, in assay [13], the activity change, positive = activation was 3.98%.

Turning to `C=CC(=O)OCC(O)COc1ccccc1` (centres undefined), the Potency result in assay [20], in [4], in [15], in assay [16] and in [17] was “inactive” each time. The Potency in [8] is 38.9 µM (active).

As for `CCCCOc1ccc(C(=O)CCN2CCCCC2)cc1`, the Potency entry in [3], in assay [4], in assay [5], in assay [19], in assay [8] and in assay [11] was “inactive” throughout. Moreover, the Potency in assay [14] was 21.3 µM (active); in assay [15], 16.9 µM (active); in assay [17] it was 6.74 µM (active); in [18] it was 19 µM (active).

In the case of `Brc1ccccc1-c1ccccc1`, the Potency result in [1], in [2], in assay [3], in assay [4], in assay [12] and in assay [14] was “inactive” in each case. Further, the Potency entry in assay [15], in assay [16] and in assay [17] was “inactive” throughout. The Potency in assay [8] was 36.8 µM (active).

In the case of `CNC(=O)c1cc(Oc2ccc(NC(=O)Nc3ccc(Cl)c(C(F)(F)F)c3)cc2)ccn1`, the Potency entry in assay [20], in assay [7], in assay [19], in assay [8] and in [18] was “inactive” throughout. The Potency was 8.41 µM (active) in [12] and 3.01 µM (active) in assay [15]. In addition, the activity change, positive = activation in [13] is -59.1% [at 42.5 µM].

In the case of `O=C(Oc1ccccc1)c1cccc(C(=O)Oc2ccccc2)c1`, the Potency result in [1], in [2], in assay [3], in [5], in assay [8] and in assay [14] was “inactive” throughout. Besides, the Potency entry in assay [16], in assay [17] and in [18] was “inactive” in each case. Moreover, the Potency in assay [4] is 1.44 µM (active).

On to `c1cc2c3c(c1)ccc1cccc(c13)C2`, for which the Potency entry in assay [1], in assay [2], in [3], in [5], in [6] and in [7] was “inactive” in each case. Moreover, the Potency entry in [19], in assay [14] and in [16] was “inactive” in each case. Also, the Potency in [12] was 70.1 µM (active). In assay [13], the activity change, positive = activation is -42.3%.

Turning to `CC(C(O)c1ccccc1)N(C)CCOC(c1ccccc1)c1ccccc1` (centres undefined), the Potency entry in [20], in assay [4], in assay [7], in [19], in assay [8] and in assay [16] was “inactive” in each case. Further, the call in assay [10] was inactive. The Potency in assay [12] was 23.7 µM (active); in assay [15], 23.9 µM (active); in [18], 26.8 µM (active). Moreover, in [13], the activity change, positive = activation is -45.6% [at 42.5 µM].

Regarding `CN1[C@@H]2CC[C@@H]1CC(OC(=O)C(CO)c1ccccc1)C2` (some centres undefined), the Potency entry in assay [1], in [2], in assay [3], in [5], in assay [8] and in assay [14] was “inactive” each time. Further, the Potency result in [15], in [16], in assay [17] and in [18] was “inactive” in each case.

Turning to `CCCCCCCCCCCCCCNCCO`, the Potency entry in assay [1], in [2], in [3], in assay [5], in assay [19] and in [8] was “inactive” throughout. Moreover, in [16], the Potency result was “inactive”. For the same molecule, the Potency in assay [4] is 8.41 µM (active); in [9] it was 43.8 µM (active); in [11] it was 55.2 µM (active); in [14], 13.4 µM (active); in [15], 13.4 µM (active); in assay [17] it was 10.7 µM (active). For the same molecule, the molecule was classed as inactive in [10].

In the case of `CC(C)OC(=O)c1cc(C(=O)OC(C)C)cc([N+](=O)[O-])c1`, the Potency entry in [1], in [2], in assay [3], in assay [5], in [6] and in assay [8] was “inactive” each time. Besides, the Potency result in assay [9], in [12], in [14] and in assay [17] was “inactive” each time. The Potency in assay [19] is 22.2 µM (active). For the same molecule, the call in assay [10] was inactive. Besides, the activity change, positive = activation in assay [13] was -0.42%.

Turning to `CC(NCCC(c1ccccc1)c1ccccc1)c1ccccc1` (centres undefined), the Potency entry in [20], in assay [4], in assay [8] and in assay [16] was “inactive” each time. The Potency in [14] is 21.3 µM (active); in assay [15], 19 µM (active); in assay [17] it was 21.3 µM (active); in [18] it was 21.3 µM (active).
